Assay results taken from PubChem BioAssay (Tox21).
Several values for one entry are separate records, joined by “and”; a condition that tells them apart may be missing. Equal values may be shown once. Records with an inconclusive call do not appear. A call without a number means that no potency is given here. More than one record can exist for a structure, and the calls need not agree. Activity calls are given as the source filed them. Unless noted, calls come from the whole dose curve; as a rule, active = well fitted curve in the direction sought with a large enough effect in the repeat runs; inconclusive = weak or mixed curves; inactive = no such curve, though single readings can be large; an effect the other way counts as inactive or inconclusive.

Columns and labels:
[1] = qHTS assay to identify small molecule agonists of the RXR signaling pathway - cell viability counter screen (AID 1159529); note: nearly all actives have a fitted effect of over 50% in size; note: potency is the fitted concentration of half-maximal effect
Outline: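 CellTiter-Glo luminescence gave viability in the wells also read for beta-lactamase. Cells (RXR-alpha-UAS-bla HEK 293T, 2% charcoal-stripped FBS medium) had 5 hr plating, then 16 hr compound exposure at 37 C; tetraoctyl ammonium bromide served as positive control.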

[2] = qHTS assay to identify small molecule antagonists of the retinoid acid receptor (RAR) signaling pathway - cell viability counter screen (AID 1159551); note: nearly all actives have a fitted effect of over 35% in size
Outline: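 ATP-based viability, C3RL4 cells, 6 h at 37 C with 1 uM final retinol co-added after compound; luminescence read 30 min post CellTiter-Glo, RT.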

[3] = qHTS assay to identify small molecule antagonists of the retinoic acid receptor (RAR) signaling pathway (AID 1159552; note: nearly all actives have a fitted effect of over 50% in size; note: potency is the fitted concentration of half-maximal effect)
Outline: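 Luminescent RARE reporter read-out in C3RL4 cells: 6 hr co-treatment at 37 C of test compounds with retinol at 1 uM final. Cells plated overnight beforehand; luciferase reagent incubated 30 min at room temperature before reading.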

[4] = qHTS assay to identify small molecule agonists of the retinoic acid receptor (RAR) signaling pathway (AID 1159553); settings: C3RL4 RARE luciferase reporter, agonist, 6 h; activation: at 73.3 µM (top of the series) unless noted; note: potency is the fitted concentration of half-maximal effect
Outline: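 Quantitative high-throughput format: the Tox21 10K library was tested on C3RL4 RARE-luciferase cells for 6 hr at 37 C and 5% CO2, with luminescence measured after a 30 min room-temperature reagent step.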

[5] = qHTS assay to identify small molecule antagonists of the estrogen related receptor (ERR) signaling pathway from Tox21 library - cell viability counter screen (AID 1224834); note: nearly all actives have a fitted effect of over 30% in size
Outline: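 Compounds in DMSO were pinned onto ERR cells that had been incubated for 6 h, and the plates were held at 37 C for 17.5 h. CellTiter-Fluor reagent was then added and fluorescence was measured after 30 min.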

[6] = biological target: Luciferin 4-monooxygenase (Photinus pyralis) (UniProt P08659); test: qHTS assay to identify small molecule inhibitors of firefly luciferase (AID 1224835); note: nearly all actives have a fitted effect of over 25% in size; note: potency is the fitted concentration of half-maximal effect
Outline: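 Biochemical qHTS: compounds run as interplate titrations against purified firefly enzyme, with D-luciferin and ATP each at its KM concentration. Light output recorded by CCD imaging.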

[7] = qHTS assay to identify small molecule agonists of the constitutive androstane receptor (CAR) signaling pathway - cell viability counter screen (AID 1224836); note: nearly all actives have a fitted effect of over 45% in size
Outline: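 Cell viability multiplexed with the CAR agonist screen: CellTiter-Fluor fluorescence after 23 hr at 37 C. HepG2-CYP2B6-hCAR cells got compounds at 15 concentrations with PK11195 at 0.75 uM final.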

[8] = qHTS assay to identify small molecule antagonists of the constitutive androstane receptor (CAR) signaling pathway - cell viability counter screen (AID 1224837); note: nearly all actives have a fitted effect of over 45% in size
Outline: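 Cells are seeded, rested 4 hr at 37 C/5% CO2, dosed with compound (15-point series) and 50 nM CITCO, incubated a further 23 hr, and then CellTiter-Fluor reagent is added before fluorescence is read. The line is HepG2 with stable hCAR and CYP2B6-2.2kb.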

[9] = biological target: Nuclear receptor subfamily 1 group I member 3 (Homo sapiens) (UniProt Q14994); test: qHTS assay to identify small molecule antagonists of the constitutive androstane receptor (CAR) signaling pathway (AID 1224838);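 note: HepG2 cells stably expressing hCAR with CYP2B6 luciferase reporter stimulated by CITCO; nearly all actives have a fitted effect of over 40% in size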; note: potency is the fitted concentration of half-maximal effect
Outline: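 Luminescence from a CYP2B6-2.2kb promoter reporter in hCAR-expressing HepG2 cells reflects CAR signaling. Cells received compounds at 15 concentrations and 50 nM CITCO (final), then incubated 24 h at 37 C/5% CO2.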

[10] = biological target: Nuclear receptor subfamily 1 group I member 3 (Homo sapiens) (UniProt Q14994); test: qHTS assay to identify small molecule agonists of the constitutive androstane receptor (CAR) signaling pathway (AID 1224839); note: nearly all actives have a fitted effect of over 15% in size; note: potency is the fitted concentration of half-maximal effect;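 for activation: HepG2 cells stably carrying human CAR and a CYP2B6 luciferase reporter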
Outline: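 Luminescent ONE-Glo read-out after 24 hr, 37 C exposure of double-stable HepG2-CYP2B6-hCAR reporter cells to a 15-point compound series, in the presence of 0.75 uM PK11195 (final).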

[11] = qHTS assay to identify small molecule antagonists of the estrogen related receptor signaling pathway with the pleiotropic PPARgamma coactivator (PGC) from Tox21 10K library - cell viability counter screen (AID 1224840; active = well fitted cell-killing curve with a large enough effect in the repeat runs, not every such curve was filed as active; note: nearly all actives have a fitted effect of over 40% in size)
Outline: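 Cell viability is measured by CellTiter-Fluor fluorescence in PGC/ERR cells that receive compounds after a 6-hour attachment period and are then incubated 17.5 hours at 37 C.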

[12] = biological target: Thyrotropin receptor (Homo sapiens) (UniProt P16473); test: qHTS assay to identify small molecule agonists of the thyroid stimulating hormone receptor (TSHR) signaling pathway (AID 1224843; calls by dose curve; note: nearly all actives have a fitted effect of over 45% in size)
Outline: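 HEK293/TSHR, 800 cells/well; cpd 30 min RT; add cAMP-d2 + anti-cAMP-cryptate, 1 h RT; fluorescence read on plate reader. 15-pt titration, n=3.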

[13] = qHTS assay to identify small molecule antagonists of the estrogen related receptor signaling pathway with the pleiotropic PPARgamma coactivator (PGC) from Tox21 10K library (AID 1224841; call rule not given here; note: actives are mostly falling curves and most rising ones were filed inactive; nearly all actives have a fitted effect of over 50% in size; note: potency is the fitted concentration of half-maximal effect)
Outline: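 Cells stably carrying the PGC/ERR reporter, seeded at 2,000 per well, received pin-transferred compounds 6 h post-plating. Exposure lasted 18 h at 37 C. Signal: One-Glo luminescence.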

[14] = qHTS assay to identify small molecule agonists of the estrogen related receptor signaling pathway with the pleiotropic PPARgamma coactivator (PGC) from Tox21 10K library (AID 1224842); note: nearly all actives have a fitted effect of over 15% in size
Outline: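 PGC/ERR reporter cell line, 2,000 cells per well, incubated 6 h at 37 C before 23 nL compound in DMSO was added. After 18 h at 37 C, One-Glo luminescence read following 30 min at room temperature.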

[15] = qHTS assay to identify small molecule antagonists of the estrogen related receptor (ERR) signaling pathway - cell viability counter screen (AID 1224818);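 note: viability measured after 17.5 h of compound exposure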
Outline: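 Quantitative high-throughput viability counter screen in ERR cells. Compounds (DMSO) incubated 17.5 h at 37 C; read-out was CellTiter-Fluor fluorescence.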

[16] = qHTS assay to identify small molecule antagonists of the estrogen related receptor signaling pathway with the pleiotropic PPARgamma coactivator (PGC) cell viability counter screen (AID 1224822)
Outline: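 Cytotoxicity in the PGC/ERR cell line is assessed with CellTiter-Fluor, read as fluorescence intensity 30 min after reagent addition, following 17.5 h compound treatment at 37 C.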

Luciferin 4-monooxygenase (Photinus pyralis), sequence (P08659 whole entry, looked up): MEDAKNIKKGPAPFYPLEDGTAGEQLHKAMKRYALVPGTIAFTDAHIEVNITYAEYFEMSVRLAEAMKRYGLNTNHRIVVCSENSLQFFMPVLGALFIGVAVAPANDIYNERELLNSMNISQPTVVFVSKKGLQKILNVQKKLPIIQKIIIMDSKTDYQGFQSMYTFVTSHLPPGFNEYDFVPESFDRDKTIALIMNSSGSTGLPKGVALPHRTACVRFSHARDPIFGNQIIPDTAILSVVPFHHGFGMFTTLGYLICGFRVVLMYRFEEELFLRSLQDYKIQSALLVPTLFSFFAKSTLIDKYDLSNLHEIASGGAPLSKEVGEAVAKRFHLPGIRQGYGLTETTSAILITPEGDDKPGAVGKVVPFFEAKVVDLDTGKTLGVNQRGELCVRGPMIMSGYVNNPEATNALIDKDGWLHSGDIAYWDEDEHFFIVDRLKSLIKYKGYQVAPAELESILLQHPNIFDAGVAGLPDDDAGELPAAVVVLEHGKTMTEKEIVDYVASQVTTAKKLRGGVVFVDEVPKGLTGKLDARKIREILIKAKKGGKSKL
Nuclear receptor subfamily 1 group I member 3 (Homo sapiens), sequence (Q14994 whole entry, looked up): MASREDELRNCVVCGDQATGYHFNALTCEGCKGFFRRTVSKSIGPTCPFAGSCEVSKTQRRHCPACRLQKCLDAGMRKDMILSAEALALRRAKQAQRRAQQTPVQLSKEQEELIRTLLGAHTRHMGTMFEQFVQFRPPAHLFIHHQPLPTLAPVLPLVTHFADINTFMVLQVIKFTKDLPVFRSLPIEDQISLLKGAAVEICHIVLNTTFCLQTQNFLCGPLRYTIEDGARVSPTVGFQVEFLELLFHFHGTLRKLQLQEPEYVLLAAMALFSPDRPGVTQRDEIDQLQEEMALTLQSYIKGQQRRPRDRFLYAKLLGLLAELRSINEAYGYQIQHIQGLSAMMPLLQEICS
Thyrotropin receptor (Homo sapiens), sequence (P16473 whole entry, looked up): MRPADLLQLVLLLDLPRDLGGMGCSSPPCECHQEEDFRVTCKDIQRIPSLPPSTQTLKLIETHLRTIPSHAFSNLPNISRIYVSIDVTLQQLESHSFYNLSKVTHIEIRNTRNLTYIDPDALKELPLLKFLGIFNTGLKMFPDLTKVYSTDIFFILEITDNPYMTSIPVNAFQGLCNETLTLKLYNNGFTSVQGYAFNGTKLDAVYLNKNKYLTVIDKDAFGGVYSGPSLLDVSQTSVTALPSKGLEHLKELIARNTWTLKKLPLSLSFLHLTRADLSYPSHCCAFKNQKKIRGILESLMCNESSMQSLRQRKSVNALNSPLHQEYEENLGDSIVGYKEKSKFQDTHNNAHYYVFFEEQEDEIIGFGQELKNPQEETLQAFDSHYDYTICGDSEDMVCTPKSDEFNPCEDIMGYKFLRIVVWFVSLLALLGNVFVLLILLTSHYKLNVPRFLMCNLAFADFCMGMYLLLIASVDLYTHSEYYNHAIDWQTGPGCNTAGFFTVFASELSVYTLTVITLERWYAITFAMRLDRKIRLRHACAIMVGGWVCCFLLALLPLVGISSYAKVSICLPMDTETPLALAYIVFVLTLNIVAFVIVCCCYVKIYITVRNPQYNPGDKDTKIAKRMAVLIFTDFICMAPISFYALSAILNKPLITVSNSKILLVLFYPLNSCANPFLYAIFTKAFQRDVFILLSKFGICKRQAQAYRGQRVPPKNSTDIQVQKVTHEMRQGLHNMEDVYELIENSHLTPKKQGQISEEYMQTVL

| SMILES | Potency [1] | Potency [2] | Potency [3] | Potency [4] | Potency [5] | Potency [6] | Potency [7] | Potency [8] | Potency [9] | Potency [10] | Potency [11] | Potency [12] | Potency [13] | Potency [14] | outcome [15] | Potency [16] |
| --- | --- | --- | --- | --- | --- | --- | --- | --- | --- | --- | --- | --- | --- | --- | --- | --- |
| CC(O)CN(CC(C)O)CC(C)O (stereo not given) | inactive | inactive | inactive | inactive | inactive | inactive | inactive | inactive | inactive | inactive | inactive | inactive |  |  |  |  |
| CC1(C)C(C(=O)OC(C#N)c2cccc(Oc3ccccc3)c2)C1(C)C (stereo not given) | inactive | inactive | inactive | inactive | inactive | inactive | inactive | inactive | inactive | 12.3 µM (active) and 24.3 µM (active) | inactive |  | 27.5 µM (active) | inactive |  |  |
| O=P(OCCCl)(OCCCl)OCCCl | inactive | inactive | inactive | inactive | inactive | inactive | inactive | inactive | inactive | inactive | inactive |  | 4.81 µM (active) and inactive | inactive |  |  |
| OCCOCCO | inactive | inactive | inactive | inactive | inactive | inactive | inactive | inactive | inactive | inactive | inactive |  |  |  |  |  |
| CC(C)CON=O | inactive | inactive | inactive | inactive | inactive | inactive | inactive | inactive | inactive | inactive | inactive | inactive |  |  |  |  |
| COP(=S)(OC)Oc1ccc(Sc2ccc(OP(=S)(OC)OC)cc2)cc1 | inactive | inactive | inactive | 61.1 µM (active) and inactive | inactive | 31.7 µM (active) and inactive | inactive | inactive |  | 61.1 µM (active) and inactive | inactive | inactive | inactive | inactive |  |  |
| Clc1ccccc1-c1nnc(-c2ccccc2Cl)nn1 | inactive | inactive | inactive | 6.8 µM (active) | inactive | 1.4 µM (active) and 708 nM (active) | inactive | inactive | inactive | 30.4 µM (active) and 9.66 µM (active) | inactive | inactive |  |  |  |  |
| S=c1[nH]c2ccccc2[nH]1 | inactive | inactive | inactive | inactive | inactive | inactive | inactive | inactive | 54.6 µM (active) and inactive | inactive | inactive | inactive |  | inactive |  |  |
| C[C@]12CCC(=O)C=C1CC[C@@H]1[C@@H]2CC[C@@]2(C)[C@H]1CC[C@]2(C)O | inactive | inactive | 43.6 µM (active) | inactive | inactive | inactive | inactive | inactive |  | inactive | inactive | inactive |  |  | inactive | inactive |
| Cc1ccc(N=CN(C)C=Nc2ccc(C)cc2C)c(C)c1 | 43.8 µM (active) and 43.6 µM (active) and inactive | inactive | inactive | inactive | inactive | inactive | inactive | inactive | inactive | inactive | inactive | inactive |  |  |  |  |
| C=CC(Cl)CCl (stereo not given) | inactive | inactive | inactive | inactive | inactive | inactive | inactive | inactive | inactive | inactive | inactive | inactive |  |  |  |  |
| COC(=O)Nc1nc2ccccc2[nH]1 | inactive | inactive | inactive | inactive | inactive | inactive | inactive | inactive | inactive |  | inactive | inactive |  |  |  |  |
| Oc1ccc(Cl)cc1Cl | inactive | inactive | inactive | inactive | inactive | inactive | inactive | inactive | inactive | inactive | inactive |  | inactive | inactive |  |  |
| Brc1ccc(Br)cc1 | inactive | inactive | inactive | inactive | inactive | inactive | inactive | inactive | inactive | inactive | inactive | inactive | inactive | inactive |  |  |
| CCCCOCC1CO1 (stereo not given) | inactive | inactive | inactive | inactive | inactive | inactive | inactive | inactive | inactive | inactive | inactive | inactive | inactive | inactive |  |  |
| N#CC(c1ccccc1)c1ccccc1 | inactive | inactive | inactive | inactive | inactive | inactive | inactive | inactive |  | inactive | inactive | inactive | inactive | inactive |  |  |
| Cn1c(-c2ccccc2)cc(-c2ccccc2)[n+]1C | inactive | inactive | inactive | inactive | inactive | inactive | inactive | inactive | inactive | inactive | inactive | inactive | 8.62 µM (active) and 27.3 µM (active) | inactive |  |  |
